# Reference: PubChem BioAssay (NCATS)
# Results filed as inconclusive are left out. A number with no mark means an inactive call. Calls of active or inactive are those of the source. The call rests on the fitted dose curve; in most records, active means well fitted inhibition curve with a large enough effect; inconclusive means small, poorly fitted or top-dose-only effect; inactive means no such curve, though single readings can be large or run the other way.
# Test: Primary qHTS for inhibitors of nuclear receptor binding SET domain protein 2 (NSD2) in an RCH-ACV wild type WT cells (2C) (AID 1645877); further: nearly all actives have a fitted effect of over 70% in size
# Details: RCH-ACV (leukaemia line) NSD2 WT (2C) viability, CellTiter-Glo, 72 h; series mostly up to 44.9 µM; activity change, negative = cell killing: at the top concentration
# Source text: Assay Provider: Jonathan D. Licht, MD
# University of Florida College of Medicine, Gainesville, FL
# Mutations in epigenetic regulators are common in relapsed pediatric acute lymphoblastic leukemia (ALL). Here, we uncovered the mechanism underlying the relapse of ALL driven by an activating mutation of the NSD2 histone methyltransferase (p.E1099K). […] Correction of this mutation restored glucocorticoid sensitivity. The transcriptional response to glucocorticoids was blocked in NSD2 mutant cells due to depressed glucocorticoid receptor (GR) levels and the failure of glucocorticoids to autoactivate GR expression. […] Pre-treatment of NSD2 p.E1099K cell lines and PDX samples with PRC2 inhibitors reversed glucocorticoid resistance in vitro and in vivo.
# High-throughput drug screening of isogenic RCH-ACV cell lines was performed at the National Center for Advancing Translational Science (NCATS), National Institutes of Health as previously described (1). Briefly, isogenic RCH-ACV NSD2 p.E1099K mutant (9B) and WT cells (2C) were plated at 500 cells/well in a 1536-well plate with a 72-hour incubation with compounds prior to addition of CellTiter-Glo to assess cell viability. NCATS libraries screened include: NPC, MIPE 5.0, Kinase and NPACT. To determine compound activity in the qHTS assay, the concentration-response data for each sample was plotted and modeled by a four-parameter logistic fit yielding IC50 and efficacy (maximal response) values. The area under the curve (AUC) of the dose-response curve ensures both efficacy (magnitude of cell killing) and potency (concentration that elicits cell killing) are accounted for in the analysis of activity.
# 1. Tobie D Lee, Olivia W Lee, Kyle R Brimacombe, Lu Chen, Rajarshi Guha, Sabrina Lusvarghi, Bethilehem G Tebase, Carleen Klumpp-Thomas, Robert W Robey, Suresh V Ambudkar, Min Shen, Michael M Gottesman, Matthew D Hall. A High-Throughput Screen of a Library of Therapeutics Identifies Cytotoxic Substrates of P-glycoprotein. Mol Pharmacol. 2019, Nov;96(5):629-640.
# On the % scale 0 is the no-effect control and ±100 the full control effect.
Compound,outcome,"activity change, negative = cell killing",Potency
CC(=O)N(CC(O)CN(C(C)=O)c1c(I)c(C(=O)NCC(O)CO)c(I)c(C(=O)NCC(O)CO)c1I)c1c(I)c(C(=O)NCC(O)CO)c(I)c(C(=O)NCC(O)CO)c1I (stereo not given),inactive,–,–
CCOc1ccc(C(=O)OCCN(CC)CC)cc1,–,-4.2%,–
O=C(c1ccccc1)C(O)c1ccccc1 (stereo not given),inactive,–,–
COc1ccc(C(=O)N2CCN(CC(=O)N3CCOCC3)CC2)cc1,–,1.58%,–
Cc1cc(C)nc(NS(=O)(=O)c2ccc(N)cc2)n1,–,-4.43%,–
C/C=C1\[C@H]2C=C(C)C[C@]1(N)c1ccc(=O)[nH]c1C2,–,7.42%,–
C=CCN1C[C@H](C(=O)N(CCCN(C)C)C(=O)NCC)C[C@@H]2c3cccc4[nH]cc(c34)C[C@H]21,–,7.56%,–
CCCNC(C)(C)COC(=O)c1ccccc1,–,-13.5%,–
OCCN1C[C@H](O)[C@@H](O)[C@H](O)[C@H]1CO,–,–,inactive
NC(=O)NC1NC(=O)NC1=O (stereo not given),inactive,–,–
CCN(CC)C(=O)c1cccc(C)c1,–,0.927%,–
Nc1ncnc2c1ncn2[C@@H]1O[C@H](COP(=O)(O)O)[C@@H](O)[C@H]1O,–,7.61%,–
C[N+]1(C)CCCC(OC(=O)C(O)(c2ccccc2)c2ccccc2)C1 (stereo not given),–,-4.59%,–
O=C1C(c2[nH]c3ccccc3c2O)=Nc2ccccc21,–,-5.13%,–
CC1CCN(CCCC(=O)c2ccc(F)cc2)CC1,–,-9.5%,–
CC(=O)OC[C@H]1O[C@@](COC(C)=O)(O[C@H]2O[C@H](COC(C)=O)[C@@H](OC(C)=O)[C@H](OC(C)=O)[C@H]2OC(C)=O)[C@@H](OC(C)=O)[C@@H]1OC(C)=O,–,-16.1%,–
COc1cc(C(=O)NCCCCCC(=O)O)cc(OC)c1OC,inactive,–,–
CC[C@H](C)[C@H](N)C(=O)O,–,-0.51%,–
CC(=O)NS(=O)(=O)c1ccc(N)cc1,–,-0.273%,–
CN[C@@H]1[C@H](O)[C@H](NC)[C@H]2O[C@@]3(O)C(=O)C[C@@H](C)O[C@H]3O[C@@H]2[C@H]1O,inactive,–,–

Compound,outcome,"activity change, negative = cell killing",Potency
O=C(O)c1ccccc1C(=O)Nc1ccc(S(=O)(=O)Nc2nccs2)cc1,–,-5.86%,–
CCOC(N)=O,–,-3.39%,–
CC(CSC(=O)c1ccccc1)C(=O)N1C[C@@H](Sc2ccccc2)C[C@H]1C(=O)O (stereo not given in full),–,9.26% [at 17.3 µM],–
Nc1ccc(S(=O)(=O)c2ccc(N)cc2)cc1,–,6.02%,–
C=CCSCC1Nc2cc(Cl)c(S(N)(=O)=O)cc2S(=O)(=O)N1 (stereo not given),–,-11.6%,–
O=C(Cn1ccnc1[N+](=O)[O-])NCc1ccccc1,–,-6.71%,–
CC(=O)Nc1ccccc1,inactive,–,–
NS(=O)(=O)c1ccc(NC(=O)CCC(=O)O)cc1,inactive,–,–
CC(C)c1cc2c(cc1S(=O)(=O)O)[C@@]1(C)CCC[C@@](C)(C(=O)O)[C@@H]1CC2,inactive,–,–
CCCCCCCCCCOc1cc2c(=O)c(C(=O)OCC)c[nH]c2cc1OCC,–,4.45% [at 4.96 µM],–
CCCCCOC(=O)Nc1nc(=O)n([C@@H]2O[C@H](C)[C@@H](O)[C@H]2O)cc1F,–,–,inactive
CN(C/C=C/C#CC(C)(C)C)Cc1cccc2ccccc12,inactive,–,–
O=C(OOC(=O)c1ccccc1)c1ccccc1,inactive,–,–
NC(N)=NS(=O)(=O)c1ccc(N)cc1,inactive,–,–
Cc1ncc(CO)c(CN)c1O,–,3.03%,–
CC(C)(C)C(=O)OCOC(=O)[C@@H]1N2C(=O)[C@@H](NC(=O)[C@H](N)c3ccccc3)[C@H]2SC1(C)C,inactive,–,–
CC(C)(C)NCC(O)COc1cccc2c1CCC(=O)N2 (stereo not given),–,-5.18%,–
C[n+]1ccccc1/C=N/O,–,-3.3%,–
CC(=O)Oc1cccc(C)c1,inactive,–,–
CC(O)CCCCn1c(=O)c2c(ncn2C)n(C)c1=O (stereo not given),–,-1.46%,–
